Reference: PubChem BioAssay (NCATS)
Inconclusive results are not listed. Calls of active or inactive are those of the source. Unless noted, calls follow the shape of the dose curve; as a rule, active = well fitted curve in the direction sought with a large enough effect; inconclusive = small, poorly fitted or top-dose-only effect, or another doubt; inactive = no such curve, though single readings can be large; an effect the other way counts as inactive or inconclusive.

Key:
[1] = molecular target: Lysosomal acid glucosylceramidase (Homo sapiens) (UniProt P04062); test: Glucocerebrosidase-p2 (AID 348; in the data active = potency below about 10 µM; also: potency is read from the fitted curve at half-maximal effect); details: purified GBA, blue fluorogenic substrate, 40 min
Chain of Lysosomal acid glucosylceramidase (Homo sapiens) (P04062 whole entry, looked up): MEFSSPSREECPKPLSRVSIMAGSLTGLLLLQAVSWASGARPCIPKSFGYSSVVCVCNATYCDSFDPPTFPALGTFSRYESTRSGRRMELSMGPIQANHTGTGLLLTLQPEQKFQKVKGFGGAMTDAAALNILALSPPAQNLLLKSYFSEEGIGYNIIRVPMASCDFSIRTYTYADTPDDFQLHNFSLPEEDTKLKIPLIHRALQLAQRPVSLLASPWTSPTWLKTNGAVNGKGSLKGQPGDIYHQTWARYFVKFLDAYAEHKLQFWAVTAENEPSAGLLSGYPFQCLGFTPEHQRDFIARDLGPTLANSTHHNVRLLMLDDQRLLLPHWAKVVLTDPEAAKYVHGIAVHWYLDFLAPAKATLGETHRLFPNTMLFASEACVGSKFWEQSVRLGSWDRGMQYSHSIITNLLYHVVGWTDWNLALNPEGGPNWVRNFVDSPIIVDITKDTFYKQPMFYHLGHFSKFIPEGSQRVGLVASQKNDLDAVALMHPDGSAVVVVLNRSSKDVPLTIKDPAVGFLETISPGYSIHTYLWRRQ
Summary of the method: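 Compounds titrated from 0.6 nM upwards against 0.2 nM enzyme in pH 5.9 citric acid/KH2PO4, taurocholate, tween-20; blue fluorogenic substrate 80 uM, 40 min room temperature, stopped and read Ex 365/Em 440 for AC50.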

[2] = AP1 Signaling Pathway (AID 357; active = well fitted curve in either direction with a large enough effect, not every such curve was filed as active; also: % is scaled to controls: 0 for no effect and ±100 for the full control effect); details: ME-180 AP-1-bla reporter, EGF-induced, beta-lactamase ratio, 5 h; at 7.69 µM (top of the series) unless noted
Summary of the method: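 ME-180 cells with beta-lactamase reporter under AP-1 response element, stimulated with EC50 EGF; compounds tested in titration series, 5 h at 37 °C. CCF4 substrate added 2.5 h at room temperature; 460/530 nm emission ratio gave %activity and AC50.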

[3] = molecular target: Cytochrome P450 1A2 (Homo sapiens) (UniProt P05177); test: p450-cyp1a2 (AID 410; calls by dose curve;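 also: -100% = full effect of reference inhibitor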); details: recombinant CYP1A2, luciferin-ME demethylation, luminescence; series mostly up to 11.4 µM
Chain of Cytochrome P450 1A2 (Homo sapiens) (P05177 whole entry, looked up): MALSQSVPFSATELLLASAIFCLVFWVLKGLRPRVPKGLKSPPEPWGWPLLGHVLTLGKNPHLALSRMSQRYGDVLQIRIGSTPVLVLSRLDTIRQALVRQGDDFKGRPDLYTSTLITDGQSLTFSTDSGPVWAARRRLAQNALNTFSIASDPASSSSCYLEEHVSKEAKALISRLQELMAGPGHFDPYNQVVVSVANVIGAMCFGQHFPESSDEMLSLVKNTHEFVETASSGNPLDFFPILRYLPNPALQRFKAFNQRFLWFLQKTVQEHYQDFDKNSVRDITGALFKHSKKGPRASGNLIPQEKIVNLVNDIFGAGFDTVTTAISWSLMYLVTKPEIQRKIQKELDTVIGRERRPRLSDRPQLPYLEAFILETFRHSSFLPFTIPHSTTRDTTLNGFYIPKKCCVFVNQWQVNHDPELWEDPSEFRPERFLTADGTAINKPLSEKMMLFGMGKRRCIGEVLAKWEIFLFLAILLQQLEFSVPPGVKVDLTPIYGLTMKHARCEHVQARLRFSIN
Summary of the method: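 Luminescent readout of luciferin formed from Luciferin-ME by human CYP1A2; data normalized against complete inhibition by 57 uM furafylline. Enzyme 20nM, substrate 100uM at Km, 100mM KPO4 buffer, 60 min reaction at room temperature.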

[4] = NFAT Signaling Pathway (AID 444; active = well fitted curve in either direction with a large enough effect, not every such curve was filed as active;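 also: carbachol stimulus at about its EC50 of 1 µM final; % is scaled to controls: 0 for no effect and ±100 for the full control effect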); details: Jurkat NFAT-bla M1, carbachol, beta-lactamase ratio, 5 h; at 7.69 µM (top of the series) unless noted
Summary of the method: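 Jurkat cells with NFAT-driven β-lactamase reporter and co-expressed M1 receptor, stimulated with carbachol (final 1 uM, ~EC50), compound titration, 5 h at 37 °C. CCF4 loaded 1 h at RT; 460/530 nm ratio gave %activity and AC50.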

[5] = Stat Signaling Pathway (AID 446; active = well fitted curve in either direction with a large enough effect, not every such curve was filed as active;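 also: ME-180 cervical cancer cells given 40 pM IL-6 alongside compound; SIE-controlled beta-lactamase reporter measured as 460/530 nm FRET emission ratio; % is scaled to controls: 0 for no effect and ±100 for the full control effect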); details: ME-180 (cervical carcinoma) SIE beta-lactamase reporter, IL-6 stimulated, 5 h; at 7.69 µM (top of the series) unless noted
Summary of the method: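 IL-6/STAT signaling read in ME-180 cells via an SIE beta-lactamase reporter. Stimulus was 40 pM IL-6 (its AC50) for 5 hrs, so both activation and inhibition register.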

[6] = molecular target: Glucocorticoid receptor (Homo sapiens) (UniProt P04150); test: GR-GFP Redistribution (AID 450;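 active = compounds whose dose series gives a full or clear partial fitted curve of increased nuclear translocation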; also: potency is read from the fitted curve at half-maximal effect); details: U2OS GR-GFP nuclear translocation, laser cytometry, 2 h
Chain of Glucocorticoid receptor (Homo sapiens) (P04150 whole entry, looked up, the tested form may be a part): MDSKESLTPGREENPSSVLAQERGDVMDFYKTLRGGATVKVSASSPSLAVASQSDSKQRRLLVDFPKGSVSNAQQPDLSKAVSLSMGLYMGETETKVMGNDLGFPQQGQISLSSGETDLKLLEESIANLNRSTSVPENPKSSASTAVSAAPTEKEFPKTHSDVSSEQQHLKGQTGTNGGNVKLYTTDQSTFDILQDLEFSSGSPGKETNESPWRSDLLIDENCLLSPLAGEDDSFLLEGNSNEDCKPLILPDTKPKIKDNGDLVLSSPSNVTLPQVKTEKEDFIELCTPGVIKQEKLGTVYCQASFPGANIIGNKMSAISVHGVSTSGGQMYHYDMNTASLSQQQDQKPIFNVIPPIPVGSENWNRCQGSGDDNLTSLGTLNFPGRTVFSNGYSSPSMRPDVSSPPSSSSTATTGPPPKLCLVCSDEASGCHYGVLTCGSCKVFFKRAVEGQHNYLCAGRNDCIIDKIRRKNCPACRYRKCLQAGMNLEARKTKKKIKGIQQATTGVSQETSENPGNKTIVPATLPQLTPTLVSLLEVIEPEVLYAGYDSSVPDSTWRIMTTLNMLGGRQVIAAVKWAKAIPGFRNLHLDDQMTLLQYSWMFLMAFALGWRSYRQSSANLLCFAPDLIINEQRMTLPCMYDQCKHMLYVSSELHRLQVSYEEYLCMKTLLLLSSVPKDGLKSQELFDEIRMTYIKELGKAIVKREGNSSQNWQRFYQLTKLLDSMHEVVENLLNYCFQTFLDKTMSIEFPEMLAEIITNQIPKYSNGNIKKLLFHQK

[7] = molecular target: Glucocorticoid receptor (Homo sapiens) (UniProt P04150); test: GR-EFC Redistribution (AID 451; calls by dose curve; also: potency is read from the fitted curve at half-maximal effect); details: CHO-K1 GR-EFC translocation, beta-gal luminescence, 2 h
Summary of the method: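 CHO-K1 cells expressing nuclear EA and GR-ED fragments of b-gal; compounds titrated up to 46 uM final, 2 h at 37 C. GR nuclear translocation read as complemented b-gal luminescence after 1 h RT detection.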

[8] = molecular target: Mitogen-activated protein kinase 10 (Mus musculus) (UniProt Q61831); test: JNK3 AlphaScreen Assay (AID 530; active = well fitted curve in either direction with a large enough effect, not every such curve was filed as active;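 also: kinase came from lysate of stimulated human HepG2 cells; signal reports phosphorylation of biotinylated GST-cJun 1-79 at Ser73 with 10 µM ATP; % is scaled to controls: 0 for no effect and ±100 for the full control effect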); details: JNK3 lysate, c-Jun phosphorylation; series mostly up to 57.1 µM
Summary of the method: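 Pre-activated (IL-1β/TNFα) JNK3 in HepG2 lysates phosphorylates biotin-GST-cJun(1-79), 10 uM ATP; anti-phospho-cJun(Ser73) AlphaScreen read at room temperature, pH 7.6 Tris buffer. Compounds pre-incubated 15 min as titrations.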

[9] = molecular target: 3',5'-cyclic-AMP phosphodiesterase 4B (Homo sapiens) (UniProt Q07343); test: qHTS Assay for Inhibitors of PDE-IV (AID 607; active = well fitted activation curve with a large enough effect in the main read-out, with a control signal flat, not every such curve was filed as active; also: % of control where 0% means no effect); details: HEK293 ACTOne CNG channel cells, membrane potential fluorescence; series mostly up to 22.9 µM
Chain of 3',5'-cyclic-AMP phosphodiesterase 4B (Homo sapiens) (Q07343 whole entry, looked up): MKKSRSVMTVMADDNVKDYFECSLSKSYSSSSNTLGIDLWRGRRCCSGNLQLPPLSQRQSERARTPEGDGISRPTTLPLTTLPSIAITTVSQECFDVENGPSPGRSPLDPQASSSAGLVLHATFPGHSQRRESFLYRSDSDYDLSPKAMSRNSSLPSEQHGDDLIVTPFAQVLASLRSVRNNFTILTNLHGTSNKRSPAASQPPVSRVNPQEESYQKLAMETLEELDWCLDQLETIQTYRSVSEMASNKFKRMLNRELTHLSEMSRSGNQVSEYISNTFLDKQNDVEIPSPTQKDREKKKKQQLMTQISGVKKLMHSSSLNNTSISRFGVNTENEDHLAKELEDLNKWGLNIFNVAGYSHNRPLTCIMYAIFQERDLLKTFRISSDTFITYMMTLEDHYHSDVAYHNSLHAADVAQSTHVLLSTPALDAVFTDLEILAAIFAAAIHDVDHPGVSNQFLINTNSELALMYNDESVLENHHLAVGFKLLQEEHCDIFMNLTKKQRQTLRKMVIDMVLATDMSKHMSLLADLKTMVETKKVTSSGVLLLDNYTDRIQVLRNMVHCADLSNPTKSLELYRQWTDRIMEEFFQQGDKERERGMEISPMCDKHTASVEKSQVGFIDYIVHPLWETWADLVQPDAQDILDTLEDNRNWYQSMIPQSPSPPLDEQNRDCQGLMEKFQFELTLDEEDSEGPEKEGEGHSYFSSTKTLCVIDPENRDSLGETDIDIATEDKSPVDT
Summary of the method: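 Live HEK293 cells with a modified cyclic nucleotide-gated (CNG) channel report intracellular cAMP via membrane-potential dye fluorescence (ex 535/em 590 nm). Endogenous PDE-IV was targeted. Compounds were tested at up to 22.9 uM final; RO 20-1724 100 uM served as control.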

[10] = molecular target: Cytochrome P450 2C19 (Homo sapiens) (UniProt P33261); test: qHTS Assay for Inhibitors and Substrates of Cytochrome P450 2C19 (AID 899); details: recombinant CYP2C19, luciferin-H EGE luminescence; series mostly up to 11.4 µM; also: % is scaled to controls: 0 for no effect and ±100 for the full control effect; nearly all actives have a fitted effect of over 60% in size
Chain of Cytochrome P450 2C19 (Homo sapiens) (P33261 whole entry, looked up): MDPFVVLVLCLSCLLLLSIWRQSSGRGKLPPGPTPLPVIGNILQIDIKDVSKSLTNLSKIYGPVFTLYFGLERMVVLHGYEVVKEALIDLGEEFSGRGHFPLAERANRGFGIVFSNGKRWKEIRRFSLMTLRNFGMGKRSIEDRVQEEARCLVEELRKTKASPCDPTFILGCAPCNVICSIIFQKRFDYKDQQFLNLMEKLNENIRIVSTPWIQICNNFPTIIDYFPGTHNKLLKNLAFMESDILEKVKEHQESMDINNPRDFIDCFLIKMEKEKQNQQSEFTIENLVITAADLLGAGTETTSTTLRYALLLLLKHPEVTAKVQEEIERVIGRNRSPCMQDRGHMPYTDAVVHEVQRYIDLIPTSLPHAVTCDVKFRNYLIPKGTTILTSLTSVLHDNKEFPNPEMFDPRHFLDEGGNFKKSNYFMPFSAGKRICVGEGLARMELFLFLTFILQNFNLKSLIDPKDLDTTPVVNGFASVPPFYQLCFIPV
Summary of the method: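 5 nM human CYP2C19 with 10uM Luciferin-H EGE (at KM) in 50mM KPO4, compound preincubated 10 min at 37C, then NADPH regeneration for 60 min at 37C. Luciferin read by luminescence after detection reagent; normalized to 57uM ketoconazole as full inhibition.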

[11] = molecular target: ATP-dependent 6-phosphofructokinase (Trypanosoma brucei brucei) (UniProt O15648); test: qHTS Assay to Find Inhibitors of T. brucei phosphofructokinase: hit validation (AID 492961); details: T. brucei PFK, ADP-Glo luminescence; series mostly up to 51.4 µM
Chain of ATP-dependent 6-phosphofructokinase (Trypanosoma brucei brucei) (O15648 whole entry, looked up): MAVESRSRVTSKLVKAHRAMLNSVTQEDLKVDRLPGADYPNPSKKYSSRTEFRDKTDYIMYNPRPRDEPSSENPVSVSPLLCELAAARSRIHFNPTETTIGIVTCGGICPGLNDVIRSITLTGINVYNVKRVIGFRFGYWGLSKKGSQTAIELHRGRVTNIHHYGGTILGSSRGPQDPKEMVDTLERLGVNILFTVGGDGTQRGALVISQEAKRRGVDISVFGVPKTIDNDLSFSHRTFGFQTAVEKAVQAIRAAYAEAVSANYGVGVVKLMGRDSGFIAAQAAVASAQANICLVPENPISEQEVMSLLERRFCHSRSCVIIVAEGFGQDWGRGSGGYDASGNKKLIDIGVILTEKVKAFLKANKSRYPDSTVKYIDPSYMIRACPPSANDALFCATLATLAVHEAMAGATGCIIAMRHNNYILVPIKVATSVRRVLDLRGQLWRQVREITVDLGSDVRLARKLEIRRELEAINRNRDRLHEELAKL
Summary of the method: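 Compounds titrated; %activity normalized to 0x and 1x enzyme controls, curve-fitted. Readout: ADP-Glo luminescence after 45 min room-temperature reaction of 1.25 nM PFK, 0.1 mM ATP, 0.5 mM F6P, pH 8.0.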

[12] = molecular target: Ubiquitin carboxyl-terminal hydrolase 1 (Homo sapiens) (UniProt O94782); test: Inhibitors of USP1/UAF1: Pilot qHTS (AID 504865); details: purified USP1/UAF1, Ub-rhodamine cleavage fluorescence; series mostly up to 114 µM;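 also: rhodamine fluorescence freed from ubiquitin-rhodamine substrate followed over time; top concentration of the series differs between compounds; % is scaled to controls: 0 for no effect and ±100 for the full control effect; nearly all actives have a fitted effect of over 35% in size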
Chain of Ubiquitin carboxyl-terminal hydrolase 1 (Homo sapiens) (O94782 whole entry, looked up): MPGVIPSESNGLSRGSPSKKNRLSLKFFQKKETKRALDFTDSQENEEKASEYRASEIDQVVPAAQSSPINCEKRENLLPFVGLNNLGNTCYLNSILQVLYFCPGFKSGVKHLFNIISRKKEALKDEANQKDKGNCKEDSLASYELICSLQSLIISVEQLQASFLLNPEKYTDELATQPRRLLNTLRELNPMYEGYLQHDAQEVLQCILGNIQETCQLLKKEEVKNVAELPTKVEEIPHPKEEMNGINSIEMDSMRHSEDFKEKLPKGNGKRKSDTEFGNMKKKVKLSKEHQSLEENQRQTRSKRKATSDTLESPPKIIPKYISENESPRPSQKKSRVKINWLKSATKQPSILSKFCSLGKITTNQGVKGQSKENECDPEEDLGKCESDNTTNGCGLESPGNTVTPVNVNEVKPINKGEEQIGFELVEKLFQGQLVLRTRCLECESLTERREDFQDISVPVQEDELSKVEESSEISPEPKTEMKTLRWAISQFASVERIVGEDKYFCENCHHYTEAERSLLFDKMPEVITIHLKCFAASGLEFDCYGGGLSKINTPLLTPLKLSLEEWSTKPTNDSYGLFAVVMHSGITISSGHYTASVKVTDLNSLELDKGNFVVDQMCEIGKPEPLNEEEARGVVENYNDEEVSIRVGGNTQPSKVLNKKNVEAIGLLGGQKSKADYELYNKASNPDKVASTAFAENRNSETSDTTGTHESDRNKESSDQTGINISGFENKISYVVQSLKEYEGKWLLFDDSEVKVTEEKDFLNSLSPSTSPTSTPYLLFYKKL
Summary of the method: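 1nM USP1/UAF1 + cpd, 15 min RT; start w/ Ub-Rho 150nM final; kinetic FL 480/540 nm, 6 reads q60 s. Buffer 50mM HEPES pH 7.8, 0.5mM EDTA, 1mM TCEP, 0.01% Tween-20, 0.1 mg/ml BSA.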

[13] = molecular target: Luciferin 4-monooxygenase (Photinus pyralis) (UniProt P08659); test: Biochemical firefly luciferase enzyme assay for NPC (AID 624030);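 also: purified P. pyralis luciferase at 10 nM with luciferin and ATP substrate; 0% = DMSO and -100% = full luciferase inhibition by PTC124 control; nearly all actives have a fitted effect of over 70% in size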; details: purified P. pyralis luciferase, luminescence, 5 min; series mostly up to 58.6 µM
Chain of Luciferin 4-monooxygenase (Photinus pyralis) (P08659 whole entry, looked up): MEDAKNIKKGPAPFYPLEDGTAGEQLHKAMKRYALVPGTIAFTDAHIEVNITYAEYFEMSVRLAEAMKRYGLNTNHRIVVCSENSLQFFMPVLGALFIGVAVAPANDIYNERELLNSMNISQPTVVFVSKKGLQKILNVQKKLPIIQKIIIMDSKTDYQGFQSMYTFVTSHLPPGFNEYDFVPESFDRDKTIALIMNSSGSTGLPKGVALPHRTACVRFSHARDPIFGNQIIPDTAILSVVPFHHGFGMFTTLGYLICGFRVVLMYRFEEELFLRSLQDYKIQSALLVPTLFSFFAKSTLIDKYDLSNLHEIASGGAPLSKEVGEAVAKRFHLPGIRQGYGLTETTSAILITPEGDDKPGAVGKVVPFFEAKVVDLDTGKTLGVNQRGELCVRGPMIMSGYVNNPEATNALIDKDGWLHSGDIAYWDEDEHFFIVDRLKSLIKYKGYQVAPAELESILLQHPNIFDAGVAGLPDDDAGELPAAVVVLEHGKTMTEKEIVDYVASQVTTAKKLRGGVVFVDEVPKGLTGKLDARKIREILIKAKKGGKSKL
Summary of the method: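 Purified P. pyralis luciferase at 10 nM in 50 mM Tris Acetate (final), luminescence read within 5 minutes of enzyme addition to compounds. Activity normalised to PTC124 versus DMSO; concentration-response curves classed by r2, magnitude and activity.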

[14] = S16 Schwann cell viability assay (CellTiter-Glo assay) (AID 624031); details: S16 rat Schwann cells viability, 24 h; series mostly up to 57.5 µM;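 also: native untransfected S16 rat Schwann cells; cellular ATP luminescence as a viability measure; plate controls were DMSO-treated cells for no effect and cell-free wells for full effect; nearly all actives have a fitted effect of over 70% in size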
Summary of the method: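 Concentration-effect curves come from CellTiter-Glo luminescence of S16 rat Schwann cells after 24 h compound exposure. Each reading was normalized to DMSO wells (0%) and wells without cells, and curves were ranked by r2 and response magnitude.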

[15] = S16 Schwann cell PMP22 intronic element firefly luciferase assay (AID 624032); details: S16 rat Schwann cells, PMP22 element FLuc, 24 h; series mostly up to 57.5 µM;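 also: plate controls were DMSO for no effect and PTC124 positive control mean for full effect; nearly all actives have a fitted effect of over 30% in size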
Summary of the method: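 Rat S16 Schwann cells stably carrying firefly luciferase driven by a PMP22 intronic element, in 10% FBS, treated 24 h at 37 C. ONE-Glo luminescence normalized to PTC124 control and DMSO (0%); curves classed by r2, magnitude and activity.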

[16] = S16 Schwann cell PMP22 intronic element beta-lactamase assay (AID 624044; calls by dose curve;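 also: 0% = DMSO and -100% = potassium clavulanate positive control; nearly all actives have a fitted effect of over 15% in size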); details: S16 rat Schwann cells, PMP22 element beta-lactamase FRET, 24 h; series mostly up to 38.3 µM
Summary of the method: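 Rat S16 Schwann cells with beta-Lac driven by a PMP22 intronic element, compound-treated 24 h at 37 °C. LiveBLAzer FRET B/G read: 460 nm normalized to potassium clavulanate vs DMSO; 535 nm FRET as viability; concentration-effect curves classified.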

3D7 = test: qHTS profiling for inhibitors of Plasmodium falciparum proliferation (AID 504749);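 also: 0% = DMSO vehicle and full inhibition = artemisinin control; nearly all actives have a fitted effect of over 60% in size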; details: P. falciparum in erythrocytes, SYBR Green DNA, 72 h; series mostly up to 28.7 µM
Summary of the method: (§1)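 P. falciparum-infected erythrocytes (0.3% parasitemia, 2.5% hematocrit) incubated with compound 72 h at 37 C, 5% CO2. Parasite DNA detected by SYBR Green after lysis, overnight at room temperature; normalised to 0.29 uM artemisinin and DMSO.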

7G8 = test: as above; details: P. falciparum in erythrocytes, SYBR Green DNA, 72 h; series mostly up to 28.7 µM
Summary of the method: as §1

AA1029 = test: as above; details: P. falciparum in erythrocytes, SYBR Green DNA, 72 h; series mostly up to 28.7 µM
Summary of the method: as §1

AS120 = test: as above; details: P. falciparum in erythrocytes, SYBR Green DNA, 72 h; series mostly up to 28.7 µM
Summary of the method: as §1

ATS189 = test: as above; details: P. falciparum in erythrocytes, SYBR Green DNA, 72 h; series mostly up to 28.7 µM
Summary of the method: as §1

ATS95 = test: as above; details: P. falciparum in erythrocytes, SYBR Green DNA, 72 h; series mostly up to 28.7 µM
Summary of the method: as §1

C2A = test: as above; details: P. falciparum in erythrocytes, SYBR Green DNA, 72 h; series mostly up to 28.7 µM
Summary of the method: as §1

CP185 = test: as above; details: P. falciparum in erythrocytes, SYBR Green DNA, 72 h; series mostly up to 28.7 µM
Summary of the method: as §1

CP191 = test: as above; details: P. falciparum in erythrocytes, SYBR Green DNA, 72 h; series mostly up to 28.7 µM
Summary of the method: as §1

CP192 = test: as above; details: P. falciparum in erythrocytes, SYBR Green DNA, 72 h; series mostly up to 28.7 µM
Summary of the method: as §1

CP194 = test: as above; details: P. falciparum in erythrocytes, SYBR Green DNA, 72 h; series mostly up to 28.7 µM
Summary of the method: as §1

CP201 = test: as above; details: P. falciparum in erythrocytes, SYBR Green DNA, 72 h; series mostly up to 28.7 µM
Summary of the method: as §1

CP203 = test: as above; details: P. falciparum in erythrocytes, SYBR Green DNA, 72 h; series mostly up to 28.7 µM
Summary of the method: as §1

CP211 = test: as above; details: P. falciparum in erythrocytes, SYBR Green DNA, 72 h; series mostly up to 28.7 µM
Summary of the method: as §1

CP215 = test: as above; details: P. falciparum in erythrocytes, SYBR Green DNA, 72 h; series mostly up to 28.7 µM
Summary of the method: as §1

CP217 = test: as above; details: P. falciparum in erythrocytes, SYBR Green DNA, 72 h; series mostly up to 28.7 µM
Summary of the method: as §1

CP237 = test: as above; details: P. falciparum in erythrocytes, SYBR Green DNA, 72 h; series mostly up to 28.7 µM
Summary of the method: as §1

CP238 = test: as above; details: P. falciparum in erythrocytes, SYBR Green DNA, 72 h; series mostly up to 28.7 µM
Summary of the method: as §1

CP247 = test: as above; details: P. falciparum in erythrocytes, SYBR Green DNA, 72 h; series mostly up to 28.7 µM
Summary of the method: as §1

CP250 = test: as above; details: P. falciparum in erythrocytes, SYBR Green DNA, 72 h; series mostly up to 28.7 µM
Summary of the method: as §1

CP252 = test: as above; details: P. falciparum in erythrocytes, SYBR Green DNA, 72 h; series mostly up to 28.7 µM
Summary of the method: as §1

C[N+]1([O-])[C@H]2CC[C@H]1CC(OC(=O)[C@@H](CO)c1ccccc1)C2 (some centres not stated)
inactive: Potency [1] > 11.4 µM | activity change, negative = inhibition [2] -0.292% | activity change, negative = inhibition [3] 0.8% [at 2.29 µM] | activity, negative = inhibition [5] -0.881% | Potency [6] > 46 µM | Potency [7] > 9.22 µM | activity change, negative = inhibition [8] 1.19% [at 11.4 µM] | outcome [9] | Potency [10] | outcome [11] | Potency [12] | outcome [13] | outcome [14] | outcome [15] | outcome [16] | Potency (3D7) | Potency (7G8) | Potency (AA1029) | Potency (AS120) | Potency (ATS189) | Potency (ATS95) | Potency (C2A) | Potency (CP185) | Potency (CP191) | Potency (CP192) | Potency (CP194) | Potency (CP201) | Potency (CP203) | Potency (CP211) | Potency (CP215) | Potency (CP217) | Potency (CP237) | Potency (CP238) | Potency (CP247) | Potency (CP250) | Potency (CP252)
active: activity change, negative = inhibition [4] -79.7%
